# Results taken from PubChem BioAssay.
# The source made the active and inactive calls.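 Rule for the calls, unless noted: active = compound raises insulin release from rat beta cells at 5 mM glucose, no numeric limit stated; inactive = the rest.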
# Tests used:
# [1] = Wnt pathway potentiators raising nuclear beta-catenin – imaging, WNT3A-conditioned medium, mouse C2C12, NPC library, primary screen (AID 1117326; in the data active = nuclear beta-catenin stimulation mostly above about 4.2%, no sharp cut-off; inactive = mostly below about 10%; note: reference of the scale not given here); settings: stronger effect = higher value
# [2] = stimulators of insulin release from INS-1E, primary screen, cell-based, 5 mM glucose, NPC library (AID 1117329); settings: rat INS-1E insulin secretion, at 10 µM, stronger effect = higher value; note: reference of the scale not given here
# [3] = growth inhibition of GSK3B-pretreated HCT116 cells – cell-based, CellTiter-Glo, 0.2 to 20 µM (AID 1117336;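 active = compounds lowering colon cancer cell viability after pretreatment blocking the GSK3B kinase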); settings: HCT116 viability after GSK3B inhibitor, at 20 µM, stronger effect = higher value
# [4] = inhibition of endothelial tube formation, primary screen, imaging, VEGF stimulated, CD31 staining, tube area, NPC library (AID 1117340;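 active = compound that reduces growth-factor-driven endothelial tube area in a mixed cell culture, no cutoff stated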); settings: VEGF-stimulated ADSC/ECFC co-culture, at 10 µM, stronger effect = higher value
# [5] = GLP1 release stimulators, primary, NCI-H716, NPC library (AID 1117341;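 active = compound raises GLP1 secretion from the human gut endocrine cells, with no numeric limit stated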; note: reference of the scale not given here); settings: NCI-H716 cells, at 10 µM, stronger effect = higher value
# [6] = HCT116 colon cancer cell growth inhibition, primary screen, CellTiter-Glo luminescence, NPC library (AID 1117342;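 active = compounds that lower survival of HCT116 colon cancer cells in the luminescence readout, no numeric limit stated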); settings: at 20 µM (top of the series)
# [7] = reduced SW480 viability measured with CellTiter-Glo, NPC library, primary (AID 1117343;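 active = compounds that lower viability of the colon cancer cells in the luminescence readout, with no numeric limit stated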); settings: CellTiter-Glo luminescence; at 20 µM (top of the series)
# [8] = NPC library primary testing for decreased DLD-1 cell viability via CellTiter-Glo (AID 1117346;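 active = compounds that lower survival of DLD-1 colon cancer cells in the luminescence readout, no cutoff given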); settings: DLD-1 viability, CellTiter-Glo luminescence; at 20 µM (top of the series)
Structure (SMILES),nuclear beta-catenin stimulation ([1]; at 10 µM),"nuclear beta-catenin stimulation ([1]; stimulation, at 2 µM) [%]",insulin secretion stimulation [2],viability decrease [3],tube area decrease [4],GLP1 secretion stimulation [5],inhibition of viability [6],viability decrease (inhibition) [7],viability decrease (inhibition) [8]
CNC(=O)Oc1cccc2ccccc12,7.6% (inactive),0.4,1.3% (inactive),0.5% (inactive),41.9% (active),-5.4% (inactive),5% (inactive),114% (active),16.3% (inactive)
CCC(C)(C)c1ccc(O)cc1,0.6% (inactive),-0.2,-1% (inactive),-20.2% (inactive),9.4% (inactive),6.1% (inactive),0.6% (inactive),-13% (inactive),-2.4% (inactive)
C#CCOC(C(=O)OCCN(C)C)(c1ccccc1)c1ccccc1,2.7% (inactive),0.9,28.7% (active),-8.15% (inactive),36.7% (inactive),5.3% (inactive),-6.2% (inactive),17.1% (inactive),-1.8% (inactive)
C[C@@]12CCCCC[C@@H](Cc3ccc(O)cc31)[C@H]2N,-0.5% (inactive),0.1,11.2% (inactive),-4.1% (inactive),8.5% (inactive),-2.3% (inactive),13.4% (inactive),6.4% (inactive),-12.5% (inactive)
C[C@H]1CNCCc2ccc(Cl)cc21,2.8% (inactive),0.8,16.9% (inactive),-1.35% (inactive),-10.5% (inactive),6.1% (inactive),1.7% (inactive),45.3% (inactive),0.95% (inactive)
O=C1OC(CCN2CCCCC2)OC1(c1ccccc1)c1ccccc1 (stereo unspecified),15% (inactive),0.5,5.9% (inactive),0.7% (inactive),6% (inactive),4.4% (inactive),1.1% (inactive),15% (inactive),92.8% (active)
COC(=O)c1cncn1C(C)c1ccccc1 (stereo unspecified),-0.2% (inactive),0.1,1% (inactive),1.8% (inactive),-14.8% (inactive),1.6% (inactive),-8.6% (inactive),24.4% (inactive),20.5% (inactive)
CC(C(O)c1ccccc1)N(C)C/C=C/c1ccccc1 (stereo unspecified),3.5% (inactive),3.1,2.4% (inactive),-101% (inactive),54.6% (active),-3.2% (inactive),60.9% (active),29.4% (inactive),7.9% (inactive)
O=C(O)c1cc(Oc2ccc(C(F)(F)F)cc2Cl)ccc1[N+](=O)[O-],1.4% (inactive),0.5,4.1% (inactive),-10.9% (inactive),0.3% (inactive),3.1% (inactive),9.4% (inactive),-9.4% (inactive),-3.5% (inactive)
CCC(=O)O[C@@H]1C=C2CCC3C(CCC4(C)C3CC[C@@H]4OC(=O)CC)C2CC1 (stereo partly specified),-0.9% (inactive),1.3,4.8% (inactive),7.6% (inactive),-11.8% (inactive),-4.4% (inactive),21.4% (inactive),13.2% (inactive),9.9% (inactive)
CC(Cc1ccccc1)N(C)Cc1ccco1 (stereo unspecified),-0.5% (inactive),0.7,2.3% (inactive),-12.2% (inactive),25.5% (inactive),0.1% (inactive),8.5% (inactive),4.3% (inactive),-1.8% (inactive)
CCc1ccc(C2CCNCC2)cc1,-1.4% (inactive),-0.7,4% (inactive),-2.8% (inactive),1.2% (inactive),-5.6% (inactive),24.1% (inactive),9% (inactive),-8.7% (inactive)
COc1cccc(C(=O)CCN[C@@H](C)[C@H](O)c2ccccc2)c1,20.8% (inactive),-0.6,8.8% (inactive),-1.3% (inactive),42% (active),0.7% (inactive),2.3% (inactive),91.6% (active),75.9% (active)
CNC(C)Cc1ccccc1OC (stereo unspecified),-0.4% (inactive),1.2,7.2% (inactive),-1.3% (inactive),-13.1% (inactive),0.2% (inactive),9.4% (inactive),41.8% (inactive),43.1% (inactive)
